# Source: the supplement of paper PMC8728848
# Only a selection was taken, and the strongest signals are over-represented in it overall.
# B1: LlpA1 (Pseudomonas fluorescens), Q4KHC3 (protein)
# chain: MGSSHHHHHHSSGLVPRGSHMAWIRYDFTDNGSSVLPARYYMAPNQYLQSPNKRFKLLFQADGNLALYDGAQLAWVADQNTPFTNVSKGNKKDPMMVFMNYGFVLDDPLRGRIWSTTPSDPTMGSREDASLRAFTQVQDDGNIVTVDTIPHWYAPNGRVFTPAVGAAMIIGGTTELVPGQFYSAGEHSLVFQGDGNLVVYGPNSSVIWATYTQNKGGVRCVMQEDGNLVIYAANNGVVWQSGTGGHPGATIRLQANGSFTIVTERPVWARFGYTPTIKPPRVFYPDHKWKTGSYTWNNVF
# Legend:
# Assay in all cases: glycan array binding signal (z-score within array); higher = stronger binding
# Settings in all cases: glycan notation: IUPAC condensed, linker removed
# [1] = biological target: Fuc(a1-2)Gal(b1-3)GalNAc
# Procedure, shortened: (§1)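 Glycan array binding is given as a within-array Z-score, which can be read as non-binding when negative. The arrays, 3228 of them, came from the Consortium for Functional Glycomics database and were retained only where the protein sequence was available. Z-scores were averaged across arrays of the same protein sequence at different concentrations or buffers and across linkers.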
# [2] = biological target: Fuc(a1-2)Gal(b1-3)GlcNAc(b1-2)Man(a1-3)[Fuc(a1-2)Gal(b1-3)GlcNAc(b1-2)Man(a1-6)]Man(b1-4)GlcNAc(b1-4)GlcNAc
# Procedure, shortened: as §1
# [3] = biological target: Fuc(a1-2)Gal(b1-3)GlcNAc(b1-2)Man(a1-3)[Fuc(a1-2)Gal(b1-3)GlcNAc(b1-2)Man(a1-6)]Man(b1-4)GlcNAc(b1-4)[Fuc(a1-6)]GlcNAc
# Procedure, shortened: as §1
# [4] = biological target: Fuc(a1-2)Gal(b1-3)[Fuc(a1-4)]GlcNAc(b1-2)Man(a1-3)[Fuc(a1-2)Gal(b1-3)[Fuc(a1-4)]GlcNAc(b1-2)Man(a1-6)]Man(b1-4)GlcNAc(b1-4)GlcNAc
# Procedure, shortened: as §1
# [5] = biological target: Fuc(a1-2)Gal(b1-4)Fuc(a1-3)]GlcNAc(b1-2)Man(a1-3)[Fuc(a1-2)Gal(b1-4)[Fuc(a1-3)]GlcNAc(b1-2)Man(a1-6)]Man(b1-4)GlcNAc(b1-4)GlcNAc
# Procedure, shortened: as §1
# [6] = biological target: Fuc(a1-2)Gal(b1-4)[Fuc(a1-3)]GlcNAc(b1-3)GalNAc
# Procedure, shortened: as §1
# [7] = biological target: Fuc(a1-2)[GalNAc(a1-3)]Gal(b1-3)GalNAc(b1-3)Gal(a1-4)Gal(b1-4)Glc
# Procedure, shortened: as §1
# [8] = biological target: Fuc(a1-2)[GalNAc(a1-3)]Gal(b1-4)GlcNAc(b1-3)GalNAc
# Procedure, shortened: as §1
# [9] = biological target: Fuc(a1-2)[GalNAc(a1-3)]Gal(b1-4)[Fuc(a1-3)]GlcNAc
# Procedure, shortened: as §1
# [10] = biological target: Fuc(a1-3)[Gal3S(b1-4)]GlcNAc6S
# Procedure, shortened: as §1
# [11] = biological target: Fuc(a1-3)[GalNAc(b1-4)]GlcNAc
# Procedure, shortened: as §1
# [12] = biological target: Gal(a1-3)Gal(b1-4)GlcNAc(b1-2)Man
# Procedure, shortened: as §1
# [13] = biological target: Gal(a1-3)Gal(b1-4)GlcNAc(b1-6)GalNAc
# Procedure, shortened: as §1
# [14] = biological target: Gal(a1-3)[Gal(a1-4)]Gal(b1-4)GlcNAc
# Procedure, shortened: as §1
# [15] = biological target: Gal(a1-6)Glc
# Procedure, shortened: as §1
# [16] = biological target: Gal(b1-3)GalNAc(b1-4)[Neu5Ac(a2-3)]Gal(b1-4)Glc
# Procedure, shortened: as §1
# [17] = biological target: Gal(b1-3)GlcNAc(b1-3)Gal(b1-4)GlcNAc(b1-2)[Gal(b1-3)GlcNAc(b1-3)Gal(b1-4)GlcNAc(b1-6)]Man(a1-6)[Gal(b1-3)GlcNAc(b1-3)Gal(b1-4)GlcNAc(b1-2)Man(a1-3)]Man(b1-4)GlcNAc(b1-4)[Fuc(a1-6)]GlcNAc
# Procedure, shortened: as §1
# [18] = biological target: Gal(b1-3)GlcNAc(b1-3)GalNAc
# Procedure, shortened: as §1
# [19] = biological target: Gal(b1-3)[Fuc(a1-4)]GlcNAc(b1-3)Gal(b1-4)GlcNAc
# Procedure, shortened: as §1
# [20] = biological target: Gal(b1-4)GlcNAc(b1-2)Man(a1-3)[Gal(b1-4)GlcNAc(b1-2)Man(a1-6)]Man(b1-4)GlcNAc(b1-4)GlcNAc
# Procedure, shortened: as §1
# [21] = biological target: Gal(b1-4)GlcNAc(b1-2)Man(a1-3)[GlcNAc(b1-2)Man(a1-6)]Man(b1-4)GlcNAc(b1-4)GlcNAc
# Procedure, shortened: as §1
# [22] = biological target: Gal(b1-4)GlcNAc(b1-2)Man(a1-3)[GlcNAc(b1-4)][Gal(b1-4)GlcNAc(b1-2)Man(a1-6)]Man(b1-4)GlcNAc(b1-4)GlcNAc
# Procedure, shortened: as §1
# [23] = biological target: Gal(b1-4)GlcNAc(b1-2)[Gal(b1-4)GlcNAc(b1-4)]Man(a1-3)[GlcNAc(b1-4)][Gal(b1-4)GlcNAc(b1-2)[Gal(b1-4)GlcNAc(b1-6)]Man(a1-6)]Man(b1-4)GlcNAc(b1-4)[Fuc(a1-6)]GlcNAc
# Procedure, shortened: as §1
# [24] = biological target: Gal(b1-4)GlcNAc(b1-3)Gal(b1-4)GlcNAc(b1-2)[Gal(b1-4)GlcNAc(b1-3)Gal(b1-4)GlcNAc(b1-6)]Man(a1-6)[Gal(b1-4)GlcNAc(b1-3)Gal(b1-4)GlcNAc(b1-2)Man(a1-3)]Man(b1-4)GlcNAc(b1-4)GlcNAc
# Procedure, shortened: as §1
# [25] = biological target: Gal(b1-4)GlcNAc(b1-3)Gal(b1-4)GlcNAc(b1-2)[Gal(b1-4)GlcNAc(b1-3)Gal(b1-4)GlcNAc(b1-6)]Man(a1-6)[Gal(b1-4)GlcNAc(b1-3)Gal(b1-4)GlcNAc(b1-2)Man(a1-3)]Man(b1-4)GlcNAc(b1-4)[Fuc(a1-6)]GlcNAc
# Procedure, shortened: as §1
# [26] = biological target: Gal(b1-4)GlcNAc(b1-3)Gal(b1-4)GlcNAc(b1-3)Gal(b1-4)GlcNAc(b1-3)Gal(b1-4)GlcNAc(b1-2)Man(a1-3)[Gal(b1-4)GlcNAc(b1-3)Gal(b1-4)GlcNAc(b1-3)Gal(b1-4)GlcNAc(b1-3)Gal(b1-4)GlcNAc(b1-2)Man(a1-6)]Man(b1-4)GlcNAc(b1-4)[Fuc(a1-6)]GlcNAc
# Procedure, shortened: as §1
# [27] = biological target: Gal(b1-4)GlcNAc(b1-3)Gal(b1-4)GlcNAc(b1-3)Gal(b1-4)GlcNAc(b1-3)Gal(b1-4)GlcNAc(b1-3)Gal(b1-4)GlcNAc(b1-2)Man(a1-3)[Gal(b1-4)GlcNAc(b1-3)Gal(b1-4)GlcNAc(b1-3)Gal(b1-4)GlcNAc(b1-3)Gal(b1-4)GlcNAc(b1-3)Gal(b1-4)GlcNAc(b1-2)Man(a1-6)]Man(b1-4)GlcNAc(b1-4)GlcNAc
# Procedure, shortened: as §1
binder,measurement,setting,value
B1,glycan array binding signal (z-score),[1],-0.757
same,glycan array binding signal (z-score),[2],3.75
same,glycan array binding signal (z-score),[3],-0.133
same,glycan array binding signal (z-score),[4],3.21
same,glycan array binding signal (z-score),[5],3.1
same,glycan array binding signal (z-score),[6],2.56
same,glycan array binding signal (z-score),[7],0.171
same,glycan array binding signal (z-score),[8],-0.468
same,glycan array binding signal (z-score),[9],0.114
same,glycan array binding signal (z-score),[10],-0.653
same,glycan array binding signal (z-score),[11],-0.611
same,glycan array binding signal (z-score),[12],-0.521
same,glycan array binding signal (z-score),[13],0.065
same,glycan array binding signal (z-score),[14],2.71
same,glycan array binding signal (z-score),[15],0.047
same,glycan array binding signal (z-score),[16],-0.058
same,glycan array binding signal (z-score),[17],0.631
same,glycan array binding signal (z-score),[18],-0.529
same,glycan array binding signal (z-score),[19],-0.53
same,glycan array binding signal (z-score),[20],-0.071
same,glycan array binding signal (z-score),[21],0.504
same,glycan array binding signal (z-score),[22],-0.797
same,glycan array binding signal (z-score),[23],2.29
same,glycan array binding signal (z-score),[24],2.3
same,glycan array binding signal (z-score),[25],1.19
same,glycan array binding signal (z-score),[26],1.12
same,glycan array binding signal (z-score),[27],2.15
